Measurements as given in PubChem BioAssay.

Assay: mitochondrial membrane potential change in A549 cells, profiling panel, cell-based, JC-1 fluorescence, basal, 24 h, 100 nL (AID 1138);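 also: A549 lung adenocarcinoma cells under basal conditions with no added stimulus; test concentration not given here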
Conditions: higher = more signal

In order of falling z-score:
1. C#CCN([C@H](/C=C/C1CC1)[C@@H](O)Cc1ccccc1)[C@@H](Cc1ccccc1)C(=O)OC  3.47
2. CN1C=C(C(=O)OCCS(C)(=O)=O)C(C(=O)OCCS(C)(=O)=O)=CC(CCCO)=CC1c1ccc(CN2CCCC2)cc1 (stereo not drawn)  3.43
3. CN1C(=O)[C@]2(CCS(=O)(=O)c3ccccc3)N=C(c3ccc(OCCCO)cc3)O[C@@H]2c2ccccc21  1.87
4. CC(C)N1CC=CC23O[C@@H]4C=CCCOC(=O)C4[C@H]2C(=O)N(CCCCCO)[C@@H]3C1=O (stereo partly drawn)  1.34
5. CC(C)(C)N1CC=CC23O[C@@H]4/C=C\CCCOC(=O)C4[C@H]2C(=O)N(CCCCCCO)[C@@H]3C1=O (stereo partly drawn)  1.2
6. [N-]=[N+]=NCc1ccccc1C[C@]1(C(=O)N2CCCCC2)N=C(c2ccc(OCCCO)cc2)O[C@H]1c1ccccc1  1.17
7. COC(=O)Cn1c(C(=O)N(C)C)cc2c1C[C@H]1CN(C(=O)c3ccccc3)[C@@](Cc3ccc(OC)cc3)(C(=O)OC)[C@@H]21  0.834
8. CN(C)CCCC[C@@H]1NC(=O)[C@H]2C[C@@H](C(=O)NCc3ccc(F)cc3)[C@@H](c3ccc(O)cc3)N2C1=O  0.742
9. COC(=O)[C@@]1(Cc2ccc(F)cc2)[C@H]2c3cc(C(=O)N(C)C)n(CCn4cc([N+](=O)[O-])nc4C)c3C[C@H]2CN1C(=O)c1ccccc1  0.608
10. CC(C)CNC(=O)[C@@H]1c2ccccc2C(=O)N(C(C)C)[C@H]1c1ccc(CO)cc1  0.484
11. C[N+](C)(C)CCCC[C@@H]1NC(=O)[C@H]2C[C@@H](C(=O)NCCCCCNC(=O)CS)[C@@H](c3ccc(O)cc3)N2C1=O  0.455
12. CC(C)C(=C=CC[C@@H](O)c1ccc(OCCO)cc1)CCO  0.451
13. COc1ccc(CCNC(=O)[C@@]2(Sc3ccc(C)cc3)CC(=O)N(C(C)C)[C@@H]2c2ccc(CO)cc2)cc1  0.339
14. CCOC(=O)C[C@H]1[C@H](OC(=O)Cc2ccc3c(c2)OCO3)[C@@H](NC(=O)c2ccccc2)c2cc(OCCCO)ccc2N1C(=O)Cc1ccc(OC)cc1  0.291
15. COC(=O)[C@@H]1N=C(c2ccc(OCCCO)cc2)O[C@@H]1c1ccccc1CN=[N+]=[N-]  0.22
16. COCCn1c(C(=O)N2CCCC2)cc2c1C[C@H]1CN(C(=O)c3ccccc3)[C@@](Cc3ccccc3)(C(=O)OC)[C@@H]21  0.109
17. COCCOC(=O)N1C(=O)[C@@]2(c3ccccc31)[C@H](C(N)=O)[C@H]1C(=O)O[C@H](c3ccccc3)[C@H](c3ccccc3)N1[C@@H]2c1ccc(OCCO)cc1  0.101
18. [N-]=[N+]=NCc1ccccc1C[C@]1(C(=O)NCc2ccccc2)N=C(c2ccc(OCCCO)cc2)O[C@H]1c1ccccc1CN=[N+]=[N-]  0.064
19. COCCOC(=O)N1C(=O)[C@@]2(c3ccccc31)[C@H](C(=O)N1CCCCCCC1)[C@H]1C(=O)O[C@H](c3ccccc3)[C@H](c3ccccc3)N1[C@@H]2c1ccc(O)cc1  0.0314
20. CCCC[C@@H](O)C1=C(COC)Cn2c(=O)n(-c3ccccc3)c(=O)n2[C@H]1CO  -0.239
21. CC(=O)NCCCC[C@@H]1NC(=O)[C@H]2C[C@@H](C(=O)NCCCCCC[N+](C)(C)C)[C@@H](c3ccc(O)cc3)N2C1=O  -0.431
22. COC(=O)C(CC#Cc1ccc2c(c1)[C@]1(C(=O)N2)[C@H](c2ccc(O)cc2)N2[C@H](c3ccccc3)[C@H](c3ccccc3)OC(=O)[C@H]2[C@@H]1C(=O)N1CCc2cc(OC)c(OC)cc2C1)C(=O)OC  -0.654
23. O=C(NCCO)C1=C[C@H](Oc2ccccc2I)[C@@H](O)[C@H](NCc2ccc(F)cc2)C1  -0.697
24. CC(C)c1ccc(NN2C(C(O)C(C)C)C=CC3C(=O)N(c4ccccc4)C(=O)C32)cc1 (stereo not drawn)  -0.81
25. CC#CCO[Si](C#CCCCCCC)(C(C)C)C(C)C  -0.996
26. COCCOC(=O)N1C(=O)[C@@]2(c3cc(C#CCC(C(=O)OC)C(=O)OC)ccc31)[C@H](C(=O)N1CCCCCCC1)[C@H]1C(=O)O[C@H](c3ccccc3)[C@H](c3ccccc3)N1[C@@H]2c1ccccc1OCCO  -1.49
27. O=C1O[C@@H](c2ccccc2)[C@@H](c2ccccc2)N2[C@@H](c3ccc(OCCO)cc3)[C@]3(C(=O)Nc4ccc(C#CCCO)cc43)[C@@H](C(=O)Nc3nc4ccccc4s3)[C@H]12  -2.19
28. COc1ccccc1CN1C(=O)c2ccccc2[C@](Cc2ccccc2I)(C(=O)NCCCN(C)C)[C@@H]1c1ccc(CO)cc1  -2.4
